These results are taken from PubChem BioAssay.

Molecules are shown by their SMILES. “And” between values parts separate entries of the source, which are not always exact repeats. Identical values can stand only once. The source made the active and inactive calls.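 How the source made its calls: active means mean z-score across replicates of 1.96 or higher in either the MELAS or the Rieske mutant cell line; inactive means the rest.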
Further: test concentration not given here.

The first experiment in a line: sensitizers of A549 cells to miR-34 induction, primary screen, imaging, A549 dox-inducible miR-34, nuclei and caspase counts (AID 1347080). The settings on record: A549 miR-34 inducible, Hoechst nuclei count, 48 h; measured here: total cells without miR-34 induction.
Consider `COc1cc(N)c(Cl)cc1C(=O)NC1CCN(CCCOc2ccc(F)cc2)CC1OC` (centres undefined), for which the cell count stood at 8980.

For `O=C(OOC(=O)c1ccccc1)c1ccccc1`, the cell count was found to be 11400.

Consider `CCOCC(O)COc1ccc(NC(=O)CC[S+](C)C)cc1` (centres undefined), for which the cell count was 9400 and 9390.

In the case of `CC[C@@H](CO)NCCN[C@@H](CC)CO`, the cell count is 12600.

Turning to `Cc1ncc(CSSCc2cnc(C)c(O)c2CO)c(CO)c1O`, the cell count was 9390.

As to `CC1=C(C/C=C(\C)CCC[C@H](C)CCC[C@H](C)CCCC(C)C)C(=O)c2ccccc2C1=O`, the cell count worked out at 12300.

For `OCCc1ccccc1`, the cell count is 13000.

Consider `O=C1c2ccccc2C(=O)C1c1ccc(Br)cc1`, for which the cell count is 13100.

Take `CCOC(=O)c1ccc(O)cc1`: the cell count was 12500.

Turning to `CC(C)CCCC(C)N` (centres undefined), the cell count was found to be 12800.

For `NCCNCCNCCN`, the cell count was determined as 12900.

Take `Nc1ncn([C@H]2C[C@H](O)[C@@H](CO)O2)c(=O)n1`: the cell count came to 9960.

With `CC(O)Cn1cnc2c1c(=O)n(C)c(=O)n2C` (centres undefined), the cell count came out at 8430.

Turning to `CC(=O)NCc1c(I)c(NC(C)=O)c(I)c(C(=O)O)c1I`, the cell count came to 12600.

With `O=S(=O)(O)CCCS(=O)(=O)O`, the cell count came to 9900.

For `CCN(CC)CCOc1ccc2c(c1)C(=O)c1cc(OCCN(CC)CC)ccc1-2`, the cell count was 11900.

With `CCCCCCCCCCOc1cc2c(=O)c(C(=O)OCC)c[nH]c2cc1OCC`, the cell count was found to be 11900.

As for `NC(=O)c1cc[n+](CC2=C(C(=O)[O-])N3C(=O)[C@@H](NC(=O)Cc4cccs4)[C@H]3SC2)cc1`, the cell count was 10100.

Regarding `Cc1cc2nc3ccc(=[N+](C)C)cc-3sc2cc1N`, the cell count came to 2500.

For `NC(=O)C1(N2CCCCC2)CCN(CCCC(=O)c2ccc(F)cc2)CC1`, the cell count came to 9580.

Consider `O=C(Nc1ccc(C(=O)O)c(O)c1)c1ccccc1`, for which the cell count amounted to 13700.

In the case of `O=C1OC2(c3ccc(O)cc3Oc3cc(O)ccc32)c2ccccc21`, the cell count is 12500.

Take `COc1cc(C(=O)NCCCCCC(=O)O)cc(OC)c1OC`: the cell count is 13600.

For the compound `OC1C(O)C(O)C(O)C(O)C1O` (centres undefined), the cell count amounted to 12900.

Regarding `Nc1nc(Cl)nc2c1ncn2[C@@H]1O[C@H](CO)[C@@H](O)[C@@H]1F`, the cell count was 3820 and 3160.

Regarding `CC(=O)OCC(=O)[C@@]1(O)CCC2C3CCC4=CC(=O)CC[C@]4(C)C3[C@@H](O)C[C@@]21C` (some centres undefined), the cell count is 9340.

As for `NC(=O)CCCCC1CCSS1` (centres undefined), the cell count worked out at 9400.

A short description of the next experiment: survival rescue of mitochondrial mutant cells in low glucose, primary screen, MELAS cybrids, Rieske KO mouse fibroblasts, CellTiter-Glo (AID 1508586).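 Further: z relative to plate mean and SD of compound and empty wells.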 The settings on record: MELAS cybrid survival, CellTiter-Glo 48 h, stronger effect = higher value. A general note: In ATP-based viability assays light output follows the ATP content of the culture.
Consider `CCOCC(O)COc1ccc(NC(=O)CC[S+](C)C)cc1` (centres undefined), for which the z-score is -0.246 (inactive).

For `C[N+](C)(C)CCCCCCCCCC[N+](C)(C)C`, the z-score is -0.278 (inactive) and -0.415 (inactive) and 0.382 (inactive).

Turning to `CN(C)CCCOc1nn(Cc2ccccc2)c2ccccc12`, the z-score is -0.315 (inactive) and 0.45 (inactive) and -0.608 (inactive).

For the compound `Cc1c(F)c(N2CCNC(C)C2)cc2c1c(=O)c(C(=O)O)cn2C1CC1` (centres undefined), the z-score was 0.28 (inactive).

Consider `CC1=C(/C=C/C(C)=C/C=C/C(C)=C/C(=O)Nc2ccc(O)cc2)C(C)(C)CCC1`, for which the z-score was 0.416 (inactive).

As for `Nc1nc(Cl)nc2c1ncn2[C@@H]1O[C@H](CO)[C@@H](O)[C@@H]1F`, the z-score was -2.1.

For the compound `CC(O)(P(=O)(O)O)P(=O)(O)O`, the z-score was -0.62 (inactive) and 0.631 (inactive).
